Results: the supplement of paper PMC6135742
Where a name gives a salt, the structure may show the parent alone. In all, about 2,600 compounds were measured (“total cell number (DAPI+ nuclei) relative to DMSO vehicle control”: median about -1.4, lowest 2% from about -23 on). The sample holds the lowest values, similar compounds and a random draw of the others, so the mix is not that of the screen.

What follows are compounds tested on jimpy (Plp1 jimpy) mouse iPSC-derived oligodendrocyte progenitor cells (assay: total cell number (DAPI+ nuclei) relative to DMSO vehicle control (SDs above negative control mean); higher = more surviving cells). Settings: 10 µM; 3 days.
Procedure: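 Primary phenotypic screen of >3,000 bioactive compounds (Selleck L1700 and Sigma LO1280 libraries) at a single dose of 10 µM. Compounds were added to jimpy (Plp1 mutant) mouse iPSC-derived OPCs at the start of thyroid hormone-induced oligodendrocyte differentiation, one well per compound in 384-well plates. After 3 days cells were stained for MBP, Sox10 and DAPI and imaged with an Operetta system. MBP+ oligodendrocyte number and total cell number were expressed as the number of SDs above the mean of the DMSO negative control on the same plate (n=16 control wells per plate). Hits were defined as >=4 SD for oligodendrocytes and >=2 SD for total cells.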

Question: With `CCOC(=O)c1c(CSc2ccccc2)n(C)c2cc(Br)c(O)c(CN(C)C)c12` [Arbidol HCl] as the compound, how does the total cell number read?
Answer: Its total cell number is -4.97.

Question: How did the total cell number turn out when `COC(=O)C1=C(C)NC(C)=C(C(=O)OCCN2CCN(C(c3ccccc3)c3ccccc3)CC2)C1c1cccc([N+](=O)[O-])c1` (centres undefined) [Manidipine 2HCl] was run?
Answer: The total cell number was -11.4.

Question: Which total cell number does the source give for `COC(=O)C1=C(C)NC(C)=C(C(=O)OCCN2CCN(C(c3ccccc3)c3ccccc3)CC2)C1c1cccc([N+](=O)[O-])c1` (centres undefined) [Manidipine] here?
Answer: The total cell number was -13.

Question: How did the total cell number turn out when `C=CCN1CCc2cc(O)c(O)cc2C(c2ccccc2)C1` (racemic) was run?
Answer: The total cell number was -1.7.

Question: How did the total cell number turn out when `C[C@@]1(C(=O)Nc2ccc(F)nc2)CCCN1c1nc(Nc2cc(C3CC3)n[nH]2)c2cccn2n1` was run?
Answer: Its total cell number is -24.7.

Question: Which total cell number does the source give for `O=C(COc1cccc2c(=O)[nH]ccc12)c1ccccc1` here?
Answer: Its total cell number is -0.123.

Question: How did the total cell number turn out when `CCc1ccc2c(-c3cccc(Cl)c3)nc(=O)n(CC)c2n1` was run?
Answer: The total cell number was 0.722.

Question: For `CC(C)NC[C@@H](C(=O)N1CCN(c2ncnc3c2[C@H](C)C[C@H]3O)CC1)c1ccc(Cl)cc1`, which total cell number is on record?
Answer: The total cell number was -8.76.

Question: How did the total cell number turn out when `COc1ccc(C2=N[C@@H](c3ccc(Cl)cc3)[C@@H](c3ccc(Cl)cc3)N2C(=O)N2CCNC(=O)C2)c(OC(C)C)c1` [Nutlin-3] was run?
Answer: The total cell number was -23.5.

Question: `C=C1C(=O)O[C@@H]2/C=C(\C)CC/C=C(\C)CC[C@@H]12` [Costunolide] was tested. Which total cell number did it give?
Answer: Its total cell number is -21.

Question: `CN1CCN(c2ccc3nc(-c4c(N)c5c(F)cccc5[nH]c4=O)[nH]c3c2)CC1` [Dovitinib (TKI-258, CHIR-258)] was tested. Which total cell number did it give?
Answer: Its total cell number is -25.7.

Question: Which total cell number does the source give for `CN1CCN(c2ccc3nc(-c4c(N)c5c(F)cccc5[nH]c4=O)[nH]c3c2)CC1` [Dovitinib (TKI-258) Dilactic Acid] here?
Answer: The total cell number was -12.1.

Question: Which total cell number does the source give for `COc1cc(CCc2cc(NC(=O)c3ccc(N4CC(C)NC(C)C4)cc3)n[nH]2)cc(OC)c1` (centres undefined) here?
Answer: Its total cell number is -10.9.

Question: Which total cell number does the source give for `NC/C=C/C(=O)O` [(E)-4-amino-2-butenoic acid] here?
Answer: The total cell number was -1.89.

Question: How did the total cell number turn out when `CC(C)NCC(O)COc1cccc2ccccc12` (racemic) [(±)-Propranolol hydrochloride] was run?
Answer: The total cell number was -1.57.

Question: `c1ccc(-c2[nH]ncc2-c2ccnc3ccccc23)nc1` was tested. Which total cell number did it give?
Answer: Its total cell number is -2.66.

Question: `OC[C@H]1O[C@H]([S-])[C@H](O)[C@@H](O)[C@@H]1O.[Au+]` [Aurothioglucose] was tested. Which total cell number did it give?
Answer: The total cell number was -2.94.

Question: With `O=C(c1ccc(/C=C/c2n[nH]c3ccccc23)cc1)N1CCNCC1` as the compound, how does the total cell number read?
Answer: The total cell number was -13.2.

Question: Which total cell number does the source give for `COCC[n+]1c2c(n(Cc3cnccn3)c1C)C(=O)c1ccccc1C2=O` [YM155 (Sepantronium Bromide)] here?
Answer: Its total cell number is -27.7.

Question: With `Cc1ccc2c(c1)C(=O)C1(O)CCN(c3ccccc3)C1=N2` (single isomer, unassigned; (-)) [(-)-Blebbistatin] as the compound, how does the total cell number read?
Answer: Its total cell number is -14.8.

Question: How did the total cell number turn out when `CNC(=O)CN1CCC(Oc2cc3c(Nc4cccc(Cl)c4F)ncnc3cc2OC)CC1` [AZD8931 (Sapitinib)] was run?
Answer: The total cell number was -10.1.

Question: Which total cell number does the source give for `CN1CCN(CCOc2cc(OC3CCOCC3)c3c(Nc4c(Cl)ccc5c4OCO5)ncnc3c2)CC1` [Saracatinib (AZD0530)] here?
Answer: Its total cell number is -22.8.

Question: Which total cell number does the source give for `Cc1ccc(Sc2cncc3sc(C(N)=O)cc23)cc1` here?
Answer: The total cell number was 0.0291.

Question: Which total cell number does the source give for `O=C(Nc1ccccc1)N1CCN(c2nc(-c3ccccc3)ns2)CC1` here?
Answer: Its total cell number is 0.543.

Question: Which total cell number does the source give for `CC(C)C[C@H](C(=O)O)c1cc(-c2ccc(C(F)(F)F)cc2)cc(-c2ccc(C(F)(F)F)cc2)c1` here?
Answer: The total cell number was 10.7.

Question: For `COc1ccccc1CN[C@H]1CCCN[C@H]1c1ccccc1`, which total cell number is on record?
Answer: Its total cell number is -1.93.

Question: With `CCCCCCCCCCCCCCCCn1cc[n+](Cc2ccccc2)c1C` as the compound, how does the total cell number read?
Answer: Its total cell number is -16.7.

Question: For `CCCCCN(CCCOC)C(=O)C(CCC(=O)O)NC(=O)c1ccc(Cl)c(Cl)c1` (centres undefined) [Loxiglumide], which total cell number is on record?
Answer: The total cell number was -0.322.

Question: With `CC[C@@H]1C(=O)N(C)c2cnc(Nc3ccc(C(=O)NC4CCN(C)CC4)cc3OC)nc2N1C1CCCC1` as the compound, how does the total cell number read?
Answer: Its total cell number is -26.1.

Question: `COc1cc(OC2CCN(C)CC2)ccc1Nc1ncc2c(n1)n(C1CCCC1)c(=O)n2C` was tested. Which total cell number did it give?
Answer: The total cell number was -7.07.

Question: With `CC[C@@H]1C(=O)N(C)c2cnc(Nc3ccc(C(=O)N[C@H]4CC[C@H](N5CCN(CC6CC6)CC5)CC4)cc3OC)nc2N1C(C)C` [Volasertib (BI 6727)] as the compound, how does the total cell number read?
Answer: Its total cell number is -14.6.

Question: How did the total cell number turn out when `CN1C2=CC(=O)/C(=N\NC(N)=O)C=C2CC1S(=O)(=O)O` (centres undefined) [Carbazochrome sodium sulfonate (AC-17)] was run?
Answer: The total cell number was -0.411.

Question: With `CC1=C(C(=O)OC(C)C)C(c2cccc([N+](=O)[O-])c2)C(C(=O)OC2CN(C(c3ccccc3)c3ccccc3)C2)=C(N)N1` (centres undefined) [Azelnidipine] as the compound, how does the total cell number read?
Answer: The total cell number was -12.3.

Question: `CNCc1cc(-c2ccccc2F)n(S(=O)(=O)c2cccnc2)c1` was tested. Which total cell number did it give?
Answer: Its total cell number is -1.01.

Question: For `CNC(=O)c1cc(Oc2ccc(NC(=O)Nc3ccc(Cl)c(C(F)(F)F)c3)c(F)c2)ccn1` [Regorafenib (BAY 73-4506)], which total cell number is on record?
Answer: The total cell number was 0.684.

Question: Which total cell number does the source give for `COc1cc(N2CCC(N3CCN(C)CC3)CC2)ccc1Nc1ncc(Cl)c(Nc2ccccc2S(=O)(=O)C(C)C)n1` here?
Answer: The total cell number was -27.1.

Question: For `CNC(=O)c1ccccc1Nc1nc(Nc2ccc(N3CCOCC3)cc2OC)ncc1Cl`, which total cell number is on record?
Answer: Its total cell number is -12.2.

Question: For `C=CC(=O)Nc1cccc(Oc2nc(Nc3ccc(N4CCN(C)CC4)cc3OC)ncc2Cl)c1`, which total cell number is on record?
Answer: Its total cell number is -24.9.

Question: For `Cc1cc(Nc2ncc(Cl)c(Nc3ccccc3S(=O)(=O)C(C)C)n2)c(OC(C)C)cc1C1CCNCC1`, which total cell number is on record?
Answer: The total cell number was -16.3.

Question: `C=CCn1c(=O)c2cnc(Nc3ccc(N4CCN(C)CC4)cc3)nc2n1-c1cccc(C(C)(C)O)n1` was tested. Which total cell number did it give?
Answer: The total cell number was -14.6.

Question: For `Cc1cnc(Nc2ccc(N3CCN(C)CC3)cc2)nc1Nc1cccc(S(=O)(=O)NC(C)(C)C)c1`, which total cell number is on record?
Answer: Its total cell number is -12.1.

Question: Which total cell number does the source give for `C=CC(=O)Nc1cccc(Nc2nc(Nc3ccc(N4CCN(C(C)=O)CC4)cc3OC)ncc2C(F)(F)F)c1` here?
Answer: The total cell number was -15.5.

Question: How did the total cell number turn out when `CCC(=O)Nc1cccc(Oc2nc(Nc3ccc(N4CCN(C)CC4)cc3OC)ncc2Cl)c1` was run?
Answer: The total cell number was -15.2.

Question: With `C=CC(=O)Nc1cccc(Sc2nc(Nc3ccc(N4CCN(C)CC4)cc3)ncc2Cl)c1` as the compound, how does the total cell number read?
Answer: Its total cell number is -26.9.

Question: `C=CC(=O)Nc1cccc(Oc2nc(Nc3ccc(N4CCN(C)CC4)cc3)ncc2Cl)c1` was tested. Which total cell number did it give?
Answer: Its total cell number is -26.9.

Question: `C=CC(=O)Nc1cccc(Nc2nc(Nc3ccc(Oc4ccnc(C(=O)NC)c4)cc3)ncc2F)c1` was tested. Which total cell number did it give?
Answer: Its total cell number is -15.

Question: Which total cell number does the source give for `Cn1c(=O)c(-c2c(Cl)cccc2Cl)cc2cnc(Nc3ccc(N4CCOCC4)cc3)nc21` here?
Answer: Its total cell number is -9.85.

Question: For `CC(C)(CO)Cc1cc(C(C)(C)C)c(O)c(C(C)(C)C)c1`, which total cell number is on record?
Answer: The total cell number was 1.01.

Question: Which total cell number does the source give for `COC(=O)C1=C(C)NC(C)=C(C(=O)OC(C)(C)CN(C)CCC(c2ccccc2)c2ccccc2)C1c1cccc([N+](=O)[O-])c1` (centres undefined) [Lercanidipine hydrochloride hemihydrate] here?
Answer: Its total cell number is -8.91.
